Laboratory results from PubChem BioAssay AID504652 (National Center for Advancing Translational Sciences (NCATS), 2011).
“And” between values parts separate entries of the source, which are not always exact repeats. Equal values may be shown once. The campaign covered roughly 360,000 compounds. About 11,000 (3.1%) were called active. Cut-off read from the data, not from the text of the source: active = activity change below about -30%; inactive = the rest. What follows is part of a selection rich in actives, with near analogues and random picks from the rest.

target: D(1A) dopamine receptor (Homo sapiens) (UniProt P21728); assay: Antagonist of Human D 1 Dopamine Receptor: qHTS; conditions: HEK293 TREx D1 cells, calcium flux, dopamine EC80; at 10 µM; active compounds read low
How it was run: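 Compound effects on dopamine-evoked calcium signalling were measured in tetracycline-induced HEK293 Trex D1 cells. Dopamine at EC80 followed a 180 s compound pre-read, and fluorescence was tracked kinetically for 180 s more.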
% is set by controls: 0 for no effect and ±100 for the full control effect.

Chain of D(1A) dopamine receptor (Homo sapiens) (P21728 whole entry, looked up): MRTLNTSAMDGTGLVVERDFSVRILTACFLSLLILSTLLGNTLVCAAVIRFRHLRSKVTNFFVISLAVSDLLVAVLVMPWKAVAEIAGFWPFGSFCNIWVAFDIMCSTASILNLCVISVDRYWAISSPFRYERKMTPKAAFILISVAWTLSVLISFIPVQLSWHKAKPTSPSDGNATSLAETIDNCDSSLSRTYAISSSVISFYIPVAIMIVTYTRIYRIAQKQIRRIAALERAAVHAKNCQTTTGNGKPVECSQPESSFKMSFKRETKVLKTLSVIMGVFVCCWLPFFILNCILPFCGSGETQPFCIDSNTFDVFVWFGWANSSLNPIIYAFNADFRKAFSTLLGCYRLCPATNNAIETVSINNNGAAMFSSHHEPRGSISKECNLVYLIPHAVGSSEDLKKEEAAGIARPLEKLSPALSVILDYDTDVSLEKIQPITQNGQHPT

`CCOC(=O)CN1C(C(=O)c2ccccc2)=C(OC(=O)C(C)(C)C)c2ccccc2S1(=O)=O` was tested. Which activity change, negative = inhibition did it give?
The activity change, negative = inhibition was -13.9% (inactive).

`COC(=O)C1(C)NC(c2ccc(F)cc2)C2C(=O)N(c3ccccc3)C(=O)C21` (centres undefined) was tested. Which activity change, negative = inhibition did it give?
Its activity change, negative = inhibition is 0.925% (inactive).

With `CN1CN(C)c2ccc([N+](=O)[O-])c3cccc1c23` as the compound, how does the activity change, negative = inhibition read?
The activity change, negative = inhibition was 1.14% (inactive).

Which activity change, negative = inhibition does the source give for `CC1CCc2noc(NC(=O)c3ccc([N+](=O)[O-])cc3)c2C1` (centres undefined) here?
Its activity change, negative = inhibition is -19.9% (inactive).

Which activity change, negative = inhibition does the source give for `O=C(O)c1ccc(Cn2c(SCc3ccc(F)cc3)nc3ccncc32)cc1` here?
Its activity change, negative = inhibition is 11.2% (inactive).

With `Cc1ccc(-c2nc(CS(=O)(=O)CC(=O)NCc3ccccc3Cl)c(C)o2)cc1` as the compound, how does the activity change, negative = inhibition read?
Its activity change, negative = inhibition is 3.92% (inactive).

For `Cn1ncc(N2CCN(S(=O)(=O)c3ccc(Br)cc3)CC2)c(Cl)c1=O`, which activity change, negative = inhibition is on record?
The activity change, negative = inhibition was -30.4% (active).

`CCOC(=O)CN(C)Cc1c[nH]c2ccccc12` was tested. Which activity change, negative = inhibition did it give?
The activity change, negative = inhibition was 0.896% (inactive).

Which activity change, negative = inhibition does the source give for `CCCC(=O)Nc1cc2nn(-c3ccccc3)nc2cc1C` here?
The activity change, negative = inhibition was -6.53% (inactive).

Which activity change, negative = inhibition does the source give for `CCN(CCn1cccn1)Cc1nc(-c2ccc(C(=O)OC)cc2)no1` here?
Its activity change, negative = inhibition is -44.5% (active).

`COc1ccc(Cn2c(C(=O)O)c(CNCCc3cccs3)c3ccc(OC)cc32)cc1` was tested. Which activity change, negative = inhibition did it give?
The activity change, negative = inhibition was 9.72% (inactive).

For `Cc1nn(-c2ccccc2)c(-n2cccc2)c1C(=O)O`, which activity change, negative = inhibition is on record?
The activity change, negative = inhibition was -45.8% (active).

For `Cc1cc(C)cc(NS(=O)(=O)c2ccc3[nH]cc(C(=O)N4CCCCC4)c(=O)c3c2)c1`, which activity change, negative = inhibition is on record?
The activity change, negative = inhibition was -3.92% (inactive).

For `COc1ccc(CCNC(=O)Cn2c(=O)n(-c3ccccc3)c(=O)c3c(C)c(C)sc32)cc1OC`, which activity change, negative = inhibition is on record?
The activity change, negative = inhibition was 2.12% (inactive).

With `Cc1cccc(NC(=O)N2CCC(CN3CCc4ccccc4C3)CC2)c1C` as the compound, how does the activity change, negative = inhibition read?
The activity change, negative = inhibition was 3.23% (inactive).

How did the activity change, negative = inhibition turn out when `O=C(Nc1cccc(-c2cccc(Cl)c2)c1)C1CCN(C2CCC2)CC1` was run?
Its activity change, negative = inhibition is -10% (inactive).

Which activity change, negative = inhibition does the source give for `CCN(Cc1ccccc1)S(=O)(=O)c1ccc2c(c1)CCCN2C(C)=O` here?
The activity change, negative = inhibition was -20% (inactive).

How did the activity change, negative = inhibition turn out when `COc1ccc(NC(=O)Cn2c(=O)n(Cc3ccc(C(=O)NCc4ccccc4Cl)cc3)c(=O)c3ccccc32)cc1` was run?
The activity change, negative = inhibition was -5.19% (inactive).

For `COc1ccc(C(=O)NCC(c2ccc(N(C)C)cc2)N2CCc3ccccc32)c(OC)c1` (centres undefined), which activity change, negative = inhibition is on record?
Its activity change, negative = inhibition is -5.15% (inactive).

With `COc1ccc(Cl)cc1NC(=O)CCn1c(=O)c2cccn2c2ccccc21` as the compound, how does the activity change, negative = inhibition read?
Its activity change, negative = inhibition is -35% (active).

Which activity change, negative = inhibition does the source give for `CCCS(=O)(=O)c1c(Nc2ccccc2C)sc(C(=O)c2ccccc2)c1N` here?
Its activity change, negative = inhibition is 0.973% (inactive).

With `Cc1ccccc1C(=O)Nc1nnc(S(=O)(=O)N(C)c2ccc(Cl)cc2)s1` as the compound, how does the activity change, negative = inhibition read?
Its activity change, negative = inhibition is -3.48% (inactive).

For `O=C(Cn1ncc2c3ccccc3n(Cc3ccccc3)c2c1=O)NC1CCCCCC1`, which activity change, negative = inhibition is on record?
The activity change, negative = inhibition was -8.69% (inactive).

Which activity change, negative = inhibition does the source give for `CC(C)S(=O)(=O)c1oc(-c2ccc(F)cc2)nc1S(=O)(=O)c1ccc(F)cc1` here?
The activity change, negative = inhibition was 6.44% (inactive).

For `O=C(/C=C/c1cn(CC(O)CN2CCc3ccccc32)c2ccccc12)c1ccc(Br)cc1` (centres undefined), which activity change, negative = inhibition is on record?
Its activity change, negative = inhibition is -3.99% (inactive).

For `Cc1ccc(C)c2sc(NC(=O)c3ccc(S(=O)(=O)N4CCCC4)cc3)nc12`, which activity change, negative = inhibition is on record?
Its activity change, negative = inhibition is 5.67% (inactive).

`COc1ccc(CNS(=O)(=O)c2cc3c4c(c2)CCN4C(=O)CC3)cc1` was tested. Which activity change, negative = inhibition did it give?
Its activity change, negative = inhibition is -7.89% (inactive) and -23.2% (inactive).

How did the activity change, negative = inhibition turn out when `CCc1ccc2nc(N(CCCN(C)C)C(=O)c3ccc4c(c3)OCCO4)sc2c1` was run?
Its activity change, negative = inhibition is -34.9% (active).

Which activity change, negative = inhibition does the source give for `CCNS(=O)(=O)c1ccc(NC(=O)CSc2nc(-c3ccco3)cc(C(F)(F)F)n2)cc1` here?
The activity change, negative = inhibition was 7% (inactive).

Which activity change, negative = inhibition does the source give for `CCOc1ccc(CCNC(=O)Nc2ccccc2)cc1OCC` here?
Its activity change, negative = inhibition is 14.7% (inactive).

With `COc1ccc(-c2noc(CCCC(=O)NC3CCCC3)n2)cc1OC` as the compound, how does the activity change, negative = inhibition read?
The activity change, negative = inhibition was -31.9% (active).

Which activity change, negative = inhibition does the source give for `COc1cc(NC(=O)c2ccc(-c3csc(C)n3)cc2)c(OC)cc1Cl` here?
Its activity change, negative = inhibition is -3.88% (inactive).

`O=C(Nc1ccccc1F)c1ccccc1-c1ccc(C(F)(F)F)cc1` was tested. Which activity change, negative = inhibition did it give?
Its activity change, negative = inhibition is -10% (inactive).

For `COc1ccc(NC(=O)c2ccco2)cc1NC(=O)c1ccc(C#N)cc1F`, which activity change, negative = inhibition is on record?
The activity change, negative = inhibition was -1.13% (inactive) and -9.12% (inactive).

Which activity change, negative = inhibition does the source give for `O=c1cc(CSc2ncn[nH]2)[nH]c2ccc(F)cc12` here?
The activity change, negative = inhibition was 10.4% (inactive).

For `Cc1ccc(CCNC(=O)C2CCN(c3nnc(-n4cccc4CNc4ccc(C)cc4)s3)CC2)cc1`, which activity change, negative = inhibition is on record?
Its activity change, negative = inhibition is -30% (active).

For `Cc1ccc(C(=O)NCCSc2c(C)[nH]c3ccccc23)cc1C`, which activity change, negative = inhibition is on record?
Its activity change, negative = inhibition is -23.5% (inactive).

For `O=Cc1c(N2CCN(c3cccc(Cl)c3)CC2)nc2ccccn2c1=O`, which activity change, negative = inhibition is on record?
Its activity change, negative = inhibition is -43.5% (active).

Which activity change, negative = inhibition does the source give for `Cc1ccn2c(Nc3ccc4c(c3)OCCO4)c(-c3ccc(C)s3)nc2c1` here?
The activity change, negative = inhibition was -15.7% (inactive).

For `Cc1ccc(C)n1-c1nnc(N2CCC(C(=O)NCc3ccccc3Cl)CC2)s1`, which activity change, negative = inhibition is on record?
The activity change, negative = inhibition was -0.53% (inactive).

`CC(=O)Nc1ccc2nc(SCCOc3cc(C)cc(C)c3)sc2c1` was tested. Which activity change, negative = inhibition did it give?
Its activity change, negative = inhibition is -35.7% (active).

`Cc1cc2n(n1)C(c1cc(C(C)(C)C)c(O)cc1O)Nc1ccccc1-2` (centres undefined) was tested. Which activity change, negative = inhibition did it give?
The activity change, negative = inhibition was 0.223% (inactive).

`O=S(=O)(NC1CCN(S(=O)(=O)c2ccc3c(c2)OCCO3)CC1)c1c(F)cccc1F` was tested. Which activity change, negative = inhibition did it give?
Its activity change, negative = inhibition is -30.3% (active).

Which activity change, negative = inhibition does the source give for `COc1cccc(CNS(=O)(=O)c2ccc3c(c2)CC(C)N3C(=O)C2CCC2)c1` (centres undefined) here?
The activity change, negative = inhibition was -10.7% (inactive) and -1% (inactive).
